Assay results published in PubChem BioAssay (NCATS).
Records with an inconclusive call do not appear. Unmarked numbers belong to inactive results. Activity calls are given as the source filed them. The call rests on the fitted dose curve; in most records, active means well fitted activation curve with a large enough effect in the signal ratio (not every such curve was filed as active); inconclusive means small, poorly fitted or top-dose-only effect, or a change in a side signal; inactive means flat fitted curve, though single readings scatter; the % refers to the signal ratio.

experiment: qHTS assay for small molecule activators of the p53 signaling pathway (AID 651743); settings: HCT-116 p53RE-bla, beta-lactamase FRET ratio, 16 h; activation: active compounds read high; on activation: series mostly up to about 92 µM; % of control where 0% means no effect
Text: National Center for Advancing Translational Sciences [NCATS] NIH Chemical Genomics Center [NCGC] U.S. Environmental Protection Agency [EPA] National Institutes of Environmental Health Sciences [NIEHS] National Toxicology Program [NTP] Assay Overview: p53, a tumor suppressor protein, is activated following cellular insult, including DNA damage and other cellular stresses. The activation of p53 regulates cell fate by inducing DNA repair, cell cycle arrest, apoptosis, or cellular senescence. The activation of p53, therefore, is a good indicator of DNA damage and other cellular stresses. The CellSensor p53RE-bla HCT-116 cell line (Invitrogen) contains a stably integrated beta-lactamase reporter gene under control of the p53 response elements. The activation of the report gene under culture conditions can be detected by fluorescence intensity. This cell line can be used to screen chemicals in a 1536-well plate format and to identify agonists that activate p53 signaling pathway.
Assay Protocol Summary: The p53RE-bla cells were dispensed at 4,000 cells/5 ul/well in 1536-well black wall/clear bottom plates using a Multidrop dispenser. After the assay plates were incubated at a 37 C/5% CO2 incubator for 5 hours, 23 nL of compounds dissolved in DMSO, positive controls or DMSO only was transferred to the assay plate by a pin tool. The plates were incubated at 37 C for 16 hours. After 1 uL of LiveBLAzer B/G FRET substrate was added using a Flying Reagent Dispenser, the plates were incubated at room temperature for 2 hours, and fluorescence intensity was measured by an Envision plate reader.
Potency means the concentration at half of the fitted maximal effect.

Q: With `Oc1ccc(Nc2ccccc2)cc1` as the compound, how does the activation read?
A: 16.3%

Q: Which activation does the source give for `CCCCCCC(C)OC(=O)COc1nc(F)c(Cl)c(N)c1Cl` (stereo not given) here?
A: -6.58%

Q: Which activation does the source give for `CC(COc1ccc(C(C)(C)C)cc1)OS(=O)OCCCl` (stereo not given) here?
A: 8.46%

Q: For `c1ccc(OCCOc2ccccc2)cc1`, which activation is on record?
A: 2.08%

Q: With `O=C1CCC(C2CCCCC2)CC1` as the compound, how does the activation read?
A: -4.16%

Q: Which activation does the source give for `CC(C)CCCCCCCCCCCCCCC(=O)O` here?
A: 1.15%

Q: With `CC(C)c1ccc(C(C)C)cc1` as the compound, how does the activation read?
A: -6.39%

Q: With `CC(C)(C)c1ccc(C(=O)O)cc1` as the compound, how does the activation read?
A: -4.37%

Q: Which activation does the source give for `COC(=O)c1cccc(C(=O)OC)c1` here?
A: 2.13%

Q: With `CCCCCCCCCCCO` as the compound, how does the activation read?
A: 1.01%

Q: For `CN(C)c1ccc(C(c2ccccc2)c2ccc(N(C)C)cc2)cc1`, which activation is on record?
A: -0.413%

Q: Which activation does the source give for `Cc1ccc(N=Nc2c(O)ccc3ccccc23)c([N+](=O)[O-])c1` here?
A: -4.13%

Q: For `c1cc2ccc3ccc4ccc5cccc6c(c1)c2c3c4c56`, which Potency is on record?
A: 35.5 µM (active)

Q: With `CCCCCCCCCC[N+](C)(C)Cc1ccccc1` as the compound, how does the activation read?
A: 6.02%

Q: For `COC(=O)c1c(Cl)nn(C)c1S(=O)(=O)NC(=O)Nc1nc(OC)cc(OC)n1`, which activation is on record?
A: -0.555%

Q: With `CCSC(=O)N(CC(C)C)CC(C)C` as the compound, how does the activation read?
A: -3.92%

Q: With `Cn1c(=O)[nH]c(=O)n(C2CCCCC2)c1=O` as the compound, how does the activation read?
A: -1.53%

Q: For `C=CCCCCCCCCCC`, which activation is on record?
A: -0.565%

Q: For `CCCCCCCC/C=C\CCCCCCCC(=O)OC`, which activation is on record?
A: 1.64%

Q: For `CCCCCCCCCCCCCCN(C)C`, which activation is on record?
A: 5.52%

Q: Which activation does the source give for `CC1(C)CC(OC(=O)CCCCCCCCC(=O)OC2CC(C)(C)NC(C)(C)C2)CC(C)(C)N1` here?
A: -2.75%

Q: Which activation does the source give for `CCCCCc1ccc(N)cc1` here?
A: 9.16%

Q: Which activation does the source give for `CCCCC(CC)CN1C(=O)C2C3C=CC(C3)C2C1=O` (stereo not given) here?
A: -2.19%

Q: Which activation does the source give for `O=C(Cl)c1cccc(C(=O)Cl)c1` here?
A: -3.51%

Q: With `COc1nc(C)nc(NC(=O)NS(=O)(=O)c2ccccc2OCCCl)n1` as the compound, how does the activation read?
A: -4.39%

Q: For `COC(=O)c1ccc(CNS(C)(=O)=O)cc1S(=O)(=O)NC(=O)Nc1nc(OC)cc(OC)n1`, which activation is on record?
A: -5.96%

Q: For `Cc1nn(C)c(Oc2ccccc2)c1/C=N/OCc1ccc(C(=O)OC(C)(C)C)cc1`, which activation is on record?
A: 9.47%

Q: For `CCCCCC1CCC(=O)O1` (stereo not given), which activation is on record?
A: 0.985%

Q: Which activation does the source give for `CCCCCCCCCC(C)=O` here?
A: -2.23%

Q: For `CO[Si](OC)(OC)c1ccccc1`, which activation is on record?
A: -3.17%

Q: Which activation does the source give for `CC1(C)C(=O)NC(=O)N1CO` here?
A: -0.511%

Q: With `CC1(C)C(=O)N(Br)C(=O)N1Cl` as the compound, how does the activation read?
A: 2.83%

Q: With `CCOC(=O)[C@H](C)Oc1ccc(Oc2nc3ccc(Cl)cc3o2)cc1` as the compound, how does the activation read?
A: -9.98%

Q: Which activation does the source give for `CCCCCCCC(=O)Oc1c(Br)cc(C#N)cc1Br` here?
A: 6.26%

Q: For `O=[N+]([O-])c1ccc2c(c1)Cc1ccccc1-2`, which activation is on record?
A: 4.31%

Q: Which activation does the source give for `CCCCCCCCCCCCCCCCCC#N` here?
A: -6.64%

Q: With `CC(Cl)(Cl)C(=O)OCCOc1cc(Cl)c(Cl)cc1Cl` as the compound, how does the activation read?
A: -0.345%

Q: Which activation does the source give for `CCOCCOCCOC(C)=O` here?
A: 1.91%

Q: For `CC1(C)C(C=C(Cl)Cl)[C@H]1C(=O)OCc1cccc(Oc2ccccc2)c1` (stereo not given in full), which activation is on record?
A: -1.46%

Q: Which activation does the source give for `CCCCCCCOC(=O)c1ccccc1C(=O)OCCCCCCC` here?
A: -3.71%
